Screening data (PubChem)
KB-3-1 tox – KB-3-1 parental cell cytotoxicity; KB-3-1 viability, CellTiter-Glo ATP luminescence, 72 h; Potency, µM (highest dose often 46.1 µM), usual class: cytotoxic; 400,000 tested, 1.4% active; AID 1347075; note: % is set by controls: 0 for no effect and ±100 for the full control effect; nearly all actives have a fitted effect of over 60% in size
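Parental KB-3-1 viability, qHTS format: 72 h compound exposure, 37 °C; CellTiter-Glo; media-only wells and DMSO plates as controls; concentration-effect fits on corrected data.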
KB-V1 cytotox – kills drug-selected multidrug resistant KB-V1 cells | KB-V1 MDR cells viability, CellTiter-Glo, 72 h | Potency, µM (doses to about 46.1 µM), hits mostly cytotoxic | 400,000 tested, 3.4% active | AID 1347076; note: % is set by controls: 0 for no effect and ±100 for the full control effect; nearly all actives have a fitted effect of over 60% in size
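Following 72 h at 37 degrees C with compound, KB-V1 cell viability was read by CellTiter-Glo luminescence, medium being phenol-red-free DMEM plus 10% FBS; concentration-response parameters came from normalized, curve-fitted qHTS data.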
HT1080 IDH1KD tx – HT-1080 IDH1 knockdown cell toxicity (counter line). HT-1080 IDH1 knockdown viability, ATP luminescence, 48 h. Potency, µM (doses to about 46.1 µM), without a hit: at the top dose activity, negative = toxicity, actives largely listed as cytotoxic. 360,000 tested, 2% active. AID 686971;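 note: 0% = DMSO wells and -100% = cell-free medium wells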
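Assay cells: HT-1080 with IDH1 knockdown, 750 per well, RPMI/5% FBS. Exposure: 48 h at 37 °C following 2 h pre-incubation. Read: CellTiter-Glo luminescence; fitted concentration-response, curve class assigned.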
HT1080NT lethal – kills 2HG-producing HT-1080-NT fibrosarcoma cells | HT-1080-NT fibrosarcoma viability, CellTiter-Glo ATP luminescence, 48 h | 360,000 tested, 1.6% active | Potency, µM (titrated, usually from 46.1 µM), inactives show at the highest dose activity, negative = less viability, hits mostly cytotoxic;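 note: NT is the 2HG producing partner of a matched IDH1 knockdown line; 0% = DMSO-treated cells and -100% = media-only wells without cells; nearly all actives have a fitted effect of over 55% in size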
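Compounds were tested in concentration-response format on HT-1080-NT cells for 48 hours at 37 degrees C. Cell viability came from CellTiter-Glo luminescence; curves were classified by r2, response magnitude and activity.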
SW480 rerep – inducers of DNA re-replication in SW480 colon cancer cells; 340,000 tested, 1.8% active; SW480 DNA re-replication, Hoechst DNA content imaging, 48 h; Potency, µM (highest dose often 46.1 µM), inactives show at the highest dose re-replication activation, actives largely listed as activators; note: % of control where 0% means no effect; nearly all actives have a fitted effect of over 55% in size
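250 cells/well; 23 nL cpd via pin tool; 48 hr, 37 C, 5% CO2; Hoechst 40 min; imager read of total nuclear intensity, ex 405/em 500-530 nm.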
MCF10A rereplic – induces DNA re-replication in MCF 10a normal breast cells; MCF 10A DNA re-replication, Hoechst nuclear intensity, 48 h; Potency, µM (top dose mostly 46.1 µM), without a hit: at the highest dose activity, positive = re-replication, actives largely listed as activators; 350,000 tested, 2.9% active; AID 624296; note: % of control where 0% means no effect; nearly all actives have a fitted effect of over 50% in size
Numbers without * were called inactive; i = inactive; ? = inconclusive; . = no result shown. An excerpt weighted towards active compounds, which were near 7.9% of everything screened. Calls come from the whole dose curve; as a rule, active = well fitted curve in the direction sought with a large enough effect; inconclusive = small, poorly fitted or top-dose-only effect, or another doubt; inactive = no such curve, though single readings can be large; an effect the other way counts as inactive or inconclusive. Potency is the fitted concentration of half-maximal effect.

SMILES | KB-3-1 tox | KB-V1 cytotox | HT1080 IDH1KD tx | HT1080NT lethal | SW480 rerep | MCF10A rereplic
Cc1ccc(N(CC(=O)NCc2ccc(OC(C)C)cc2)S(=O)(=O)N(C)C)cc1 | i | i | . | . | . | .
CCOc1ccc(S(=O)(=O)N2CCC(C(=O)OC(C)C(=O)N(C)C3CCCCC3)CC2)cc1 (stereo not given) | ? | ? | 1.2% | 0.1% | 2.4% | -14.1%
O=C(/C=C/c1cccs1)c1cc(Br)ccc1OC(=O)N1CCOCC1 | ? | ? | ? | 20.6µM* | ? | ?
N#Cc1cccc(NC(=O)CSc2ccccc2)c1 | i | ? | 5.6% | -17.0% | -6.4% | 14.1%
Cc1ccccc1NC(=O)Cc1nc(COC(=O)c2nc(Cl)ccc2Cl)cs1 | i | i | -3.7% | 0.0% | -1.0% | -2.2%
CCOc1ccc(C(=O)Nc2cc(S(=O)(=O)Nc3ccccc3Cl)ccc2N2CCOCC2)cc1 | i | 6.51µM* | -2.1% | 3.9% | 13.2% | 3.8%
COc1cc(/C=N/N=C(N)N)ccc1OCc1ccc(Cl)cc1 | ? | i | ? | ? | ? | ?
COCCn1c(SCC(=O)NC2CCCC(C)C2C)nc2ccccc2c1=O (stereo not given) | i | i | 11.3% | 7.3% | -59.6% | -5.8%
COc1cccc(-c2oc3c(c2C#CC2(N)CCCCC2)C(O)CCC3)c1 (stereo not given) | ? | ? | ? | 16.4µM* | . | .
COc1ccccc1NC(=O)N1CCN(c2cccc(C(F)(F)F)c2)CC1 | i | ? | 0.4% | 11.1% | -4.8% | ?
CNc1ccc(Br)cc(C(=O)/C=C/c2cc(OC)ccc2OC)c1=O | ? | 18.4µM* | ? | ? | ? | ?
CC1CCN(C(=O)CSc2nc(-c3ccc(C(C)C)cc3)no2)CC1 | i | i | . | . | . | .
O=C(Nc1ccc(-c2noc(CCc3ccccc3)n2)cc1)c1cccnc1 | ? | 16.4µM* | ? | ? | -3.8% | 16.4µM*
CCOc1ccc(CN(C(=O)c2oc3cc(C)ccc3c2C)C2CCS(=O)(=O)C2)cc1 (stereo not given) | ? | ? | ? | ? | 20.6µM* | 14.6µM*
CCC(=O)n1nc(-c2cccnc2)nc1NCc1ccccc1 | ? | i | 4.61µM* | -35.2% | -2.2% | -3.8%
CC(CCc1ccccc1)NC(=O)COC(=O)c1ccc([N+](=O)[O-])cc1 (stereo not given) | i | i | -2.7% | 9.5% | -2.0% | 2.3%
Cc1ccn2c(=O)c(NC(=O)c3cccs3)c(C)nc2c1 | i | i | -1.7% | -4.0% | 23.1µM* | -0.7%
COc1ccc2c(c1)-c1c(ssc1=S)C(C)(C)N2 | i | ? | ? | ? | -4.4% | 11.6µM*
Cc1cccc(N2CCN(C(=O)Cc3cn(C)c4ccccc34)CC2)c1C | ? | 18.4µM* | ? | ? | ? | 18.4µM*
COc1cc(NC(=O)C(C)(C)C)c(C(=O)OCC(=O)Nc2cc(C)on2)cc1OC | ? | i | 0.1% | 6.2% | . | .
COC(=O)c1ccc(NC(=O)CSc2n[nH]c(CC(C)C)n2)cc1 | i | ? | . | . | . | .
Cc1ccc(NC(=O)c2ccc(S(=O)(=O)N3CCC(C)CC3)cc2)nc1 | 25.9µM* | ? | -24.8% | ? | -1.2% | 5.8%
C=CCc1c(C)c(C#N)c2nc3ccccc3n2c1N1CCCCC1 | ? | i | -1.5% | 1.6% | ? | 13.0%
COc1ccc(N/N=C(/N=Nc2nc(C)cc(=O)[nH]2)c2ccccc2)cc1 | 6.51µM* | ? | 3.66µM* | ? | ? | ?
